# An excerpt weighted towards active compounds, which were near 18% of everything screened.
# IL-1B inflam inh – qHTS for Inhibitors of Inflammasome Signaling: IL-1-beta AlphaLISA Primary Screen. THP-1 LPS/ATP IL-1B secretion, AlphaLISA, 16 h; stronger effect = lower value. hit rate 4.7% among 360,000. activity change, % at 57.5 µM. AID 743279, 2014; in the data active means activity change below about -50%; inconclusive means mostly about -30% to -49%
#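 Secreted IL-1B measured by AlphaLISA bead assay after 16 h compound exposure of THP-1 cells; compounds (final up to 57.5 uM) added 1 h before LPS (250 ng/mL) and ATP (1.25 mM) stimulation; lower signal means less secretion.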
# Six1-Eya2 inh – qHTS Assay for Inhibitors of the Six1/Eya2 Interaction; Homeobox protein SIX1 (Homo sapiens) + Protein phosphatase EYA2 (Homo sapiens), …; AlphaScreen GST-Six1/His-Eya2 binding, biochemical; stronger effect = lower value; activity change, % (test concentration not listed); hit rate 0.56% among 360,000; in the data active means activity change below about -65%; inconclusive means mostly about -30% to -63%
#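 AlphaScreen luminescence read after one hour at 37 °C in darkness. Pin-transferred compounds met GST-Six1 and His-Eya2 protein (5X stock 250 nM/500 nM) plus glutathione donor and Ni-chelate acceptor beads (5X, 50 ug/mL).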
# TDP1 block – qHTS Assay for Inhibitors of Tyrosyl-DNA Phosphodiesterase (TDP1) | Tyrosyl-DNA phosphodiesterase 1 (Homo sapiens), Q9NUW8 | recombinant TDP1, AlphaScreen DNA substrate cleavage | Potency, µM (series often up to 130 µM), actives largely listed as inhibitors | hit rate 0.28% among 350,000 | AID 485290, 2010; further: nearly all actives have a fitted effect of over 40% in size
# Target sequence (Q9NUW8 whole entry, looked up): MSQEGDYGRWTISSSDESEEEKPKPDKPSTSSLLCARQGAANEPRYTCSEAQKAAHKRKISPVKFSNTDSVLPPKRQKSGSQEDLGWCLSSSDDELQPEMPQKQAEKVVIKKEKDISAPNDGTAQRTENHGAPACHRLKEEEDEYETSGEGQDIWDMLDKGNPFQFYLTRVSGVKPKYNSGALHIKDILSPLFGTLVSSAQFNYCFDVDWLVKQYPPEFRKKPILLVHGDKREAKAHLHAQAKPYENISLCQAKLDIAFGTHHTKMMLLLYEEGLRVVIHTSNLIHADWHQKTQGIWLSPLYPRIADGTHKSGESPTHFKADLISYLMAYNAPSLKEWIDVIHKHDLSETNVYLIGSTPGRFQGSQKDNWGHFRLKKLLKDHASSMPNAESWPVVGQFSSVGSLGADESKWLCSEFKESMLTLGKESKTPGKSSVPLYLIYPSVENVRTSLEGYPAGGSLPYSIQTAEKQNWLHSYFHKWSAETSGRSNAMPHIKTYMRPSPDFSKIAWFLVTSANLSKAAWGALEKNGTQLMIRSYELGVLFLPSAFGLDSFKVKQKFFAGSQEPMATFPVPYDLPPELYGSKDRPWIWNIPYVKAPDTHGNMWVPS
#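 Steps: enzyme plus compound, 15 min RT; add biotin/phosphotyrosine-FITC oligonucleotide (15 nM final), react 5 min; add donor/acceptor beads (10 ug/ml final), 10 min; read AlphaScreen. Tdp1 at 1 nM final.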
# DT40 TDP1 no CPT – qHTS for Inhibitors of human tyrosyl-DNA phosphodiesterase 1 (TDP1): qHTS in cells in absence of CPT. Potency, µM (series often up to 46.2 µM), hits mostly inhibitors. DT40 Tdp1-/- hTDP1 cells, no CPT, ATP luminescence, 48 h. hit rate 15% among 420,000; further: nearly all actives have a fitted effect of over 55% in size
#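 Chicken DT40 Tdp1-/- cells stably complemented with human TDP1 were seeded at 400 cells/well with DMSO in place of 20 nM camptothecin. After compound pinning, cells grew at least 48 hr at 37 °C; viability read by CellTiter-Glo luminescence.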
# TDP1 cell CPT – qHTS for Inhibitors of human tyrosyl-DNA phosphodiesterase 1 (TDP1): qHTS in cells in presence of CPT; hit rate 12% among 420,000; Potency, µM (doses to about 46.2 µM), most hits filed as inhibitors; chicken DT40 Tdp1-/-;hTDP1 cells + 20 nM CPT, ATP luminescence, 48 h; further: nearly all actives have a fitted effect of over 55% in size
#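 Cell growth measured by CellTiter-Glo luminescence after a minimum 48 h, 37 C compound exposure with 20 nM CPT in Tdp1-knockout DT40 cells stably expressing hTDP1, seeded 400/well; qHTS titration format.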
# CtBP-E1A blk – qHTS Assay for Inhibitors of the CtBP/E1A Interaction | activity change, % (test concentration not listed) | CtBP / adenovirus E1A interaction (AlphaScreen) | AlphaScreen GST-E1A/His-CtBP binding, 1536-well; stronger effect = lower value | hit rate 0.49% among 340,000; in the data active means activity change below about -65%; inconclusive means mostly about -30% to -63%
#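 Protein mix (5X: 125 nM each GST-E1A, His-CtBP) was incubated with pinned compound 2 h at 37 deg C in dark, in 50 mM Tris pH 8.0 buffer with 300 mM NaCl. Glutathione donor and nickel acceptor beads followed; AlphaScreen signal read after 1 h.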
# Numbers stand for hits; – = inactive; ? = inconclusive; · = no result shown. Unless noted, the call rests on the fitted dose curve; in most records, active means well fitted curve in the direction sought with a large enough effect; inconclusive means small, poorly fitted or top-dose-only effect, or another doubt; inactive means no such curve, though single readings can be large; an effect the other way counts as inactive or inconclusive.
SMILES,IL-1B inflam inh,Six1-Eya2 inh,TDP1 block,DT40 TDP1 no CPT,TDP1 cell CPT,CtBP-E1A blk
CCOc1cc2sc(N3CCC(C(=O)Nc4ccc(C)cc4C)CC3)nc2cc1Br,·,·,–,21µM,7.3µM,·
CC(C)Cn1c(=O)c2c(nc3n2CCCN3Cc2ccccc2)n(C)c1=O,–,?,·,?,–,–
CCN(CC)/C(=N/S(=O)(=O)c1ccc(C)cc1)c1ccccc1,–,–,–,–,–,–
CCCCn1c(=N)c(C(=O)NC2CCCCC2)cc2c(=O)n3cccc(C)c3nc21,·,·,–,–,–,·
COc1ccc(N2CCC(CNC(=S)Nc3cc(C)ccc3C)C2)cc1 (stereo not drawn),–,-69.0,–,16.4µM,16.4µM,·
Cc1ccc(C(=O)NC2CCN(C(=O)Nc3ccccc3)CC2)cc1,–,–,–,–,–,–
O=c1[nH]cnc(O)c1Nc1cccc(Cl)c1,–,–,·,–,–,–
CSc1cccc(NC(=O)c2cccc(N3CCCS3(=O)=O)c2)c1,·,·,–,18.4µM,?,·
COc1cccc(N2CC(NC(=O)c3cc(Cl)ccc3OC)CC2=O)c1 (stereo not drawn),·,·,–,16µM,?,·
O=C(Nc1cnn(Cc2ccc(Cl)c(Cl)c2)c1)C12CC3CC(CC(C3)C1)C2,–,–,–,?,?,–
CC(C)Oc1cccc(C(=O)C2CCCN(C(=O)c3cncs3)C2)c1 (stereo not drawn),–,–,–,–,?,–
CCN(CC)c1ccc(S(=O)(=O)N2CCOCC2)cc1NC(=O)Cn1nc(C)c([N+](=O)[O-])c1C,–,–,–,?,?,·
COc1ccc(C(CCN(Cc2ccc(OC)c(OC)c2)C(C)=O)c2ccccc2)cc1 (stereo not drawn),?,–,–,21µM,21µM,·
CCCCN1C[C@H](CSC)[C@@H](CC(=O)Nc2ccc(Br)cc2)C1=O,–,–,·,23µM,?,–
COc1ccccc1N(C)c1cc2c(c3c1ccn3C)C1CCC2C1 (stereo not drawn),–,?,·,?,?,?
Cc1nc2ccc(NC(=O)c3ccc([N+](=O)[O-])cc3)cc2[nH]1,–,–,·,16µM,?,–
CC(Sc1nc(=O)cc(N)n1CCc1ccccc1)C(=O)Nc1cccc(Cl)c1 (stereo not drawn),·,·,–,–,–,·
Cc1ccc(S(=O)(=O)N2CCOC23CCN(C(=O)c2ccc(Cl)cc2Cl)CC3)cc1,?,–,–,21µM,?,·
COc1ccc(CNC(=O)C2CCN(S(=O)(=O)c3ccc4c(c3)NC(=O)C(C)S4)CC2)cc1 (stereo not drawn),–,–,–,?,?,–
COc1cccc2cc(C(=O)NCc3ccccc3Cl)c(=O)oc12,–,–,·,–,–,–
CC1(C)C[C@@H]2C[C@@](C)(CN2C(=O)c2ccccc2)C1,–,–,–,14.6µM,?,·
Cc1cc2ncn(C3CC(O)C(CO)O3)c2cc1C (stereo not drawn),–,–,·,–,–,–
CC(C)(C)C(=O)NC(=S)NNC(=O)c1ccc(-c2ccccc2)cc1,–,–,–,2.06µM,3.26µM,·
CSCCC(NS(=O)(=O)c1ccc(Cl)cc1)C(=O)OCC(=O)N1CCCc2ccccc21 (stereo not drawn),–,–,–,18µM,23µM,–
O=C(Nc1cccnc1Cl)c1cc(-c2ccc(Cl)cc2)on1,–,–,–,–,–,–
SMILES,IL-1B inflam inh,Six1-Eya2 inh,TDP1 block,DT40 TDP1 no CPT,TDP1 cell CPT,CtBP-E1A blk
C(/Oc1ccccc1)=C1\Nn2c(nnc2-c2cc(-c3ccccc3)n[nH]2)S1,·,·,–,20µM,7.1µM,·
O=C(NCCc1csc(-c2ccc(F)cc2)n1)c1ccco1,·,·,–,–,?,·
Cc1cc(C)c2cc(C#N)c(NCCOC(=O)c3ccccc3C)nc2c1,-60.4,–,?,?,–,–
CC(C)n1ncc2c(C(=O)Nc3cccc(S(=O)(=O)N(C)C)c3)cc(C3CC3)nc21,·,–,–,9.2µM,18µM,–
CSc1nc2c(sc3ccccc32)c(=O)n1Cc1ccc(C)cc1,·,·,–,16µM,21µM,·
O=C(NC1CC1)c1ccc(NS(=O)(=O)c2ccccc2)cc1,–,–,–,–,–,–
COc1cc(NC(=O)c2csc(N)n2)cc(C(=O)Nc2cccc(C(F)(F)F)c2)c1,–,–,–,2.91µM,4.61µM,–
CCn1c(=O)c2cc(C(=O)Nc3cc(OC)c(OC)c(OC)c3)sc2c2ccccc21,·,·,–,6.51µM,9.2µM,·
Cc1ccc(C)c(C(=O)CCC(=O)N2CCN(c3cccc(C(F)(F)F)c3)CC2)c1,–,–,–,11.6µM,14.6µM,–
CC1CCN(C(=O)C2CCN(c3ncnc4c3nc3n4CCCCC3)CC2)CC1,–,–,–,23.1µM,?,·
Cc1ccc2ncc(C(=O)c3ccc(C)c(C)c3)c(S(=O)(=O)c3ccc(F)cc3)c2c1,·,·,–,9.2µM,8.2µM,·
O=C(Nc1ccc(F)cc1)C(c1cc2ccccc2o1)N1CCN(c2ccncc2)CC1 (stereo not drawn),?,–,·,23µM,21µM,–
O=C1c2c(Cl)c(Cl)c(Cl)c(Cl)c2C(=O)N1c1nccs1,–,–,·,?,?,–
CCN1C(=O)N(c2ccc(C(C)=O)cc2)S(=O)(=O)c2ccccc21,–,–,–,?,–,·
Cc1cccc(-n2c(C)nc3cc(C(=O)NCC4CCCO4)ccc32)c1 (stereo not drawn),–,–,–,–,–,–
O=C(COc1ccccc1[N+](=O)[O-])c1ccccc1,–,–,–,5.17µM,3.66µM,–
COc1ccc(CNC(=O)CSc2nc(C)cs2)cc1,–,–,–,–,–,·
N#C/C(=C\c1cccc([N+](=O)[O-])c1)c1ccccn1,-88.1,–,–,14.6µM,–,–
CCN1C(c2ccccc2)C(C)C(=O)C(C)C1c1ccccc1 (stereo not drawn),–,–,–,?,?,–
COc1ccc(Nc2nc(-c3sc(N)nc3C)cs2)cc1,–,–,–,?,?,–
